This is a sample that favours compounds with a hit; in the whole collection about 3.4% have one here.
AmpC inh detg: blocks E. coli AmpC beta-lactamase in detergent assay; AmpC hydrolysis of nitrocefin, absorbance 480 nm, 0.01% Triton; Potency, µM (titrated, usually from 114 µM), for the others: top-dose activity change, negative = inhibition, hits mostly inhibitors; 0.041% of 370,000 active; AID 485294;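 also: 0% = no-compound wells and -100% = no-enzyme wells; nearly all actives have a fitted effect of over 25% in size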
Target sequence (P00811 whole entry, looked up): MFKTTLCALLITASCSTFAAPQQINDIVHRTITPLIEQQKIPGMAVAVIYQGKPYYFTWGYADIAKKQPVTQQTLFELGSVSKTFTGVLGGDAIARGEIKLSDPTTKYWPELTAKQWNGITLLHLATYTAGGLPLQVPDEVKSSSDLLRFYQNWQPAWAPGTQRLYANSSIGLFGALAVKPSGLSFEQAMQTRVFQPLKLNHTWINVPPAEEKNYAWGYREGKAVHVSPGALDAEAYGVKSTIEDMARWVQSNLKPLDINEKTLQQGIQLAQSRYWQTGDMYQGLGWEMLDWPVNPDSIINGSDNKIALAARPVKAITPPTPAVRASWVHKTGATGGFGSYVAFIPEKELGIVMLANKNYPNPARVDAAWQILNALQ
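AmpC (5.3 nM in the dispensed reagent) in 20 mM phosphate pH 7.0 with 0.01% (detergent screen) or 0.0001% Triton X-100 was preincubated with compounds for 15 min at room temperature. Nitrocefin was then added from an 800 uM solution, and hydrolysis was followed at 480 nm.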
Sm TGR inh: inhibitors of Schistosoma mansoni thioredoxin glutathione reductase; Q962Y6; purified TGR, DTNB reduction, TNB absorbance 405 nm; Potency, µM (top dose mostly 114 µM), for inactives: at the top dose activity change, negative = inhibition, most hits filed as inhibitors; 3% of 360,000 active; AID 485364; also: nearly all actives have a fitted effect of over 60% in size
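First, TGR (20 nM dispensed) and NADPH were mixed with compound. Second, a 15 min room-temperature incubation followed. Third, further NADPH and then DTNB were added to start the reaction. Finally, TNB absorbance was monitored kinetically.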
AmpC no deterg: inhibitors of E. coli AmpC beta-lactamase without detergent; P00811; AmpC nitrocefin hydrolysis, absorbance 480 nm, 0.0001% Triton; Potency, µM (doses to about 57.1 µM), for the others: at the highest dose activity change, negative = inhibition, actives largely listed as inhibitors; 0.52% of 330,000 active; AID 485341;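 also: plate controls were no compound for no effect and no enzyme for full effect; nearly all actives have a fitted effect of over 20% in size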
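AmpC (5.3 nM in the dispensed reagent) in 20 mM phosphate pH 7.0 with 0.01% (detergent screen) or 0.0001% Triton X-100 was preincubated with compounds for 15 min at room temperature. Nitrocefin was then added from an 800 uM solution, and hydrolysis was followed at 480 nm.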
RE007 growth inh: less growth of the S. pombe RE007 Vpr strain | S. pombe RE007 Vpr strain, BacTiter-Glo ATP luminescence, 24 h | Potency, µM (doses to about 92.2 µM), inactives show at the top dose activity change, negative = less growth, actives largely listed as inhibitors | 0.21% of 360,000 active | AID 651644; active = well fitted falling curve with a large enough effect; inconclusive = small, poorly fitted or top-dose-only effect; inactive = no such curve, though single readings can be large or run the other way; also: nearly all actives have a fitted effect of over 50% in size
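Fission yeast strain RE007, carrying one chromosomally integrated HIV-1 vpr copy, was seeded at OD 0.01 in PMG+AL medium with 23 nL pinned compound. After 24 h at 30 °C and 99% humidity, viability was read by BacTiter-Glo luminescence.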
Giardia FBPA inh: Giardia lamblia aldolase inhibition; A8B2U2; purified Giardia FBPA; Potency, µM (top dose mostly 59.6 µM), for the others: at the highest dose activity, negative = inhibition, most hits filed as inhibitors; 0.71% of 290,000 active; AID 2451; also: nearly all actives have a fitted effect of over 55% in size
Target sequence (A8B2U2 whole entry, looked up): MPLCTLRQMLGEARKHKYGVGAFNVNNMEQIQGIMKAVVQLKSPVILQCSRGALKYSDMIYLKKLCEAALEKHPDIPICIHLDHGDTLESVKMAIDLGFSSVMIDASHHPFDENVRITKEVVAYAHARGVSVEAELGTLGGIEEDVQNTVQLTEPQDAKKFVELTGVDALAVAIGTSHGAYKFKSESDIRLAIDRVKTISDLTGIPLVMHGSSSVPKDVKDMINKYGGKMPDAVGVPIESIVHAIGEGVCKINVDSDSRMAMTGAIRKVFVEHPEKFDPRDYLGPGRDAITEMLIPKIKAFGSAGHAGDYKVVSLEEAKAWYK
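40 nM FBPA preincubated 10 min at RT with compound (up to 57.5 uM final), then substrate plus GAPDH/TPI/NAD/arsenate coupling and diaphorase/resazurin added. Fluorescence read after 20 min at RT, 525/598 nm.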
An asterisk follows results filed as active; ? = inconclusive; . = no result given; [ ] = remark or other dose. Unless noted, calls follow the shape of the dose curve; as a rule, active = well fitted curve in the direction sought with a large enough effect; inconclusive = small, poorly fitted or top-dose-only effect, or another doubt; inactive = no such curve, though single readings can be large; an effect the other way counts as inactive or inconclusive. Unless noted, % is scaled to controls: 0 for no effect and ±100 for the full control effect; potency is read from the fitted curve at half-maximal effect.

SMILES | AmpC inh detg | Sm TGR inh | AmpC no deterg | RE007 growth inh | Giardia FBPA inh
CCS(=O)(=O)N1CCN(C(=O)c2ccco2)CC1 | ? | 34.9% | -8.1% | 12.9% | 0.4%
Cc1nc(SCC(=O)NC(=O)NCc2ccco2)nc(C)c1C | ? | 39.8µM* | -34.4% | 33.9% | -3.3%
CCOc1cc(C(=O)Nn2cnnc2)cc(OCC)c1OCC | -13.7% | -2.2% | -13.4%[11.4 µM] | 1.5% | 4.4%
COc1ccc(-n2nc3c(c2NC(=O)COc2cccc(OC)c2)CS(=O)(=O)C3)cc1 | ? | 31.6µM* | -41.1% | 14.0% | .
CC(C)CC(C(=O)Nc1oc(-c2ccco2)c(-c2ccco2)c1C#N)N1C(=O)c2ccccc2C1=O (centres undefined) | ? | 56.2µM* | -51.7% | 16.7% | -26.6%
Cc1[nH]c(C)c(C(=O)O)c1CNC1CCCCC1C (centres undefined) | -2.2% | 12.7% | -7.8% | . | -2.2%
COc1ccc(-n2nc3ccc(NC(=O)c4ccc(-c5cc(Cl)ccc5Cl)o4)cc3n2)cc1 | 0.4% | -25.1% | . | . | .
COC(=O)[C@@]12CCCCN1[C@H](c1ccc(-c3ccc(OC)cc3)cc1)[C@H]1C(=O)N(C)C(=O)[C@H]12 | -11.4% | -13.4% | -20.1% | -0.1% | .
O=C(NCc1ccc(F)cc1)C(=O)NCC(c1cccs1)S(=O)(=O)c1cccs1 (centres undefined) | 1.1% | 25.1µM* | . | . | .
Cc1ccc(S(=O)(=O)CNC(=O)c2ccccc2)cc1 | 6.7% | 20µM* | 0.9% | 16.4% | -0.2%
O=C1NC(=O)N(c2ccccc2)C(=O)/C1=C\c1ccc2c3c(cccc13)CC2 | -2.9% | 25.1µM* | -28.3% | . | -22.2%
COc1ccc(OCC#CCN2CC(C)OC(C)C2)cc1 (centres undefined) | ? | 7.08µM* | 2.5% | 13.4% | ?
CCOc1ccc(-n2c(=O)c3c4c(sc3n(CC(=O)NC(C)CC)c2=O)CCCCC4)cc1 (centres undefined) | -5.9% | -3.7% | . | . | .
O=C(Nc1ccc(Cl)cc1)Nn1cnc2ccccc2c1=O | -3.9% | 23.0% | -23.2% | -10.6% | -0.4%
Cc1ccc(S(=O)(=O)n2nc(OC(=O)c3ccccc3C)cc2N)cc1 | -14.5% | -8.1% | 31.6µM* | -3.1% | -2.0%
CN(C)S(=O)(=O)c1cccc(NC(=O)COC(=O)/C=C/c2ccc3c(c2)OCO3)c1 | 4.1% | 5.4% | -49.4% | 0.9% | 1.9%
O=C(CN1CCN(c2ccc(F)cc2)CC1)c1cccs1 | 4.9% | 14.1µM* | -20.7% | -1.4% | -6.6%
Cc1cc(C(=O)OCC(=O)N2CC(C)CC(C)C2)c(C)o1 (centres undefined) | -10.3% | 25.1µM* | 34.1% | -21.1% | -3.0%
CCC(C(=O)NCCCN1CCN(CCCNC(=O)C(CC)c2ccccc2)CC1)c1ccccc1 (centres undefined) | ? | 8.0% | 117.6% | -6.5% | 7.3%
Cc1ccsc1CN(C(=O)COc1ccc(Cl)cc1)C1CCS(=O)(=O)C1 (centres undefined) | 17.5% | 8.9% | . | . | .
Cn1cnc2nc[nH]c2c1=S | . | . | . | 8.1% | .
O=C(/C=C/c1ccco1)NC1CCCC1 | -4.2% | 4.47µM* | -20.2% | -7.5% | -4.7%
NS(=O)(=O)c1ccc(CCNC(=O)c2ccccc2OCc2ccc(F)cc2)cc1 | ? | 4.8% | 11.2µM* | 4.9% | 5.5%
CC[C@H]1C(c2ccc(F)cc2)=NN(c2ccccc2)[C@@H]1CO | . | . | -4.6% | -3.2% | -17.1%[89.2 µM]
O=C(NCCCN1CCOCC1)c1cc(-c2ccco2)nc2ccccc12 | . | . | -5.5% | -1.4% | .
SMILES | AmpC inh detg | Sm TGR inh | AmpC no deterg | RE007 growth inh | Giardia FBPA inh
COc1ccc(C(=O)N(C)CCCC2CCCC2)cc1OC1CCN(C(C)C)CC1 | 1.6% | 2.8% | 0.1% | -4.4% | -15.5%
Cc1cccc(N2CCN(C(=O)CCNS(=O)(=O)c3ccc4c(c3)oc(=O)n4C)CC2C)c1 (centres undefined) | 2.3% | -8.6% | 100.5% | 0.1% | .
Cc1ccc(-c2nc(CS(=O)(=O)CC(=O)N3CCOCC3)c(C)o2)cc1 | 0.2% | -34.9% | 21.0% | 0.7% | .
O=C(CSc1nc2c([nH]c3ccccc32)c(=O)n1-c1ccccc1)c1ccccc1 | -5.5% | -3.6% | . | . | .
CC(C)CN1CN(S(=O)(=O)c2cccs2)c2nc3ccccc3nc21 | 0.2% | -4.2% | -33.4% | . | 15.7%
Oc1ccc(COC2CCCC2)c2cccnc12 | ? | 17.8µM* | -7.2% | . | .
COCCn1c(SCC(=O)c2ccc(Cl)cc2)nnc1C(C)C | -9.2% | 39.8µM* | -4.5% | 4.7% | ?
Cc1ccc(C(=O)C=CNNC(=O)c2ccccc2)cc1 | ? | 39.8µM* | -38.3% | 0.9% | -20.8%
CCCCn1c(SCC(=O)NCc2ccco2)nnc1-c1ccoc1C | ? | 28.2µM* | 49.3% | 3.6% | -7.9%
COc1ccc(-c2nc(CS(=O)CC(=O)N3CCN(C)CC3)c(C)o2)cc1OC (centres undefined) | ? | ? | -1.1% | -5.9% | -14.6%
Cc1ccccc1-n1nc2c(c1NC(=O)CCCl)CSC2 | -6.2% | 17.8µM* | -15.2% | -15.2% | 0.5%
COc1ccc(CC(=O)n2[nH]c(=O)cc(C)c2=O)cc1OC | 2.0% | 22.4µM* | -11.6% | -7.1% | -0.8%
Cc1ccc(C(=O)NNC(=O)c2ccc3ccccc3c2)cc1 | . | . | . | 2.8% | .
CCOC(=O)c1[nH]c2c(c1C)C(=O)CC(c1ccco1)C2 (centres undefined) | ? | 39.8µM* | -29.7% | -9.4% | 0.5%
COCCn1c(C)cc(O)c(C(c2ccccc2OC)N2CCCCC2)c1=O (centres undefined) | 7.1% | 10µM* | . | . | .
CCCN1CCc2c(sc(NC(=O)c3ccc(S(=O)(=O)N4CCCC4)cc3)c2C(N)=O)C1 | -5.5% | -17.7% | 13.4% | -7.8% | -4.3%
COc1cccc(NC(=O)Nc2ccc3c(c2)N(C)C(=O)CS3)c1 | -7.2% | -0.1% | 3.16µM* | -4.7% | -4.2%
Cc1c(NC(=S)NC(=O)c2cc3ccccc3o2)cccc1C(=O)O | 0.9% | ? | -2.7% | 4.5% | -29.7%
O=C(CC1C(=O)CCCC1=O)c1ccccc1 | -2.2% | 39.8µM* | -5.1% | -13.3% | -0.2%
CCNC(=O)C1(C)CCN(C(=O)c2ccc(F)c(Cl)c2)C1 (centres undefined) | . | . | . | 14.4% | .
COc1ccc(Cn2c(C(=O)O)c(CNCc3ccco3)c3ccc(C)cc32)cc1 | 13.5% | 0.1% | . | . | .
O=C(N/N=C/c1ccccc1C(=O)O)c1cccc(S(=O)(=O)Nc2cc(Cl)ccc2Cl)c1 | -6.8% | -4.8% | 12.6µM* | -5.9% | 29.9%
CCNc1ccc(Br)cc(C(=O)/C=C/c2ccc(Cl)cc2)c1=O | -8.2% | 10µM* | -52.9% | ? | ?
Cc1cc(C(=O)OCC(=O)N2c3ccccc3CC2C)c(C)o1 (centres undefined) | 4.8% | 25.1µM* | ? | -1.0% | -2.7%
Cc1ccc(-c2noc(N=O)c2NO)cc1 | 0.2% | -22.0% | -28.9% | 1.3% | ?
O=C(Nc1ccc(-c2nc3ccccc3[nH]2)cc1)c1ccc2c(c1)OCO2 | 1.9% | 4.1% | -39.9% | -17.7% | .

Screening results (PubChem)
